PubChem BioAssay
Active and inactive are the calls of the source.

Tests used:
[1] = optical density shifts of acrAB sulA E. coli – strain DRC41, OD650, 48 h, E. coli filamentation inducer project, primary screen (AID 1152); details: higher = more signal, called active from +8 up or from −8 down;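 further: E. coli MC1000 strain DRC41 lacking acrAB efflux pump and sulA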
[2] = probe aLefty1 binding on compound microarray – biochemical, small-molecule microarray, 635/667 nm fluorescence, primary screen (AID 1153); details: higher = more signal;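 further: score merges spot fluorescence with signal-to-noise ratio from the scanned slide images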
[3] = plasmodial surface anion channel blockers, osmotic lysis – cell-based, P. falciparum Indochina, OD700, 1 h, primary screen (AID 1154); details: P. falciparum Indochina infected RBC osmotic lysis, higher = more signal, called active from +8 up or from −8 down
[4] = plasmodial surface anion channel blockers, osmotic lysis – cell-based, P. falciparum Indochina, OD700, 2 h, primary screen (AID 1155);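 further: lysis reports solute entry through the parasite surface anion channel PSAC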; details: P. falciparum Indochina infected erythrocytes, higher = more signal, called active from +8 up or from −8 down
[5] = changes in parasitized red cell lysis, either direction – P. falciparum Indochina, OD700, 3 h, PSAC antagonist project, primary screen (AID 1156); details: P. falciparum-infected erythrocytes, osmotic lysis, higher = more signal, called active from +8 up or from −8 down
[6] = plasmodial surface anion channel blockers, osmotic lysis – cell-based, P. falciparum Indochina, OD700, 18 h, primary screen (AID 1157); details: P. falciparum Indochina infected erythrocytes, osmotic lysis OD700, 18 h; higher = more signal, called active from +8 up or from −8 down
[7] = S6 kinase pathway phospho-S6 level changes – cell-based, A549, cytoblot, luminescence, serum-stimulated, primary screen (AID 1158); details: 5 h, higher = more signal;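 further: serum-stimulated A549 lung adenocarcinoma cells; signal is phosphorylated S6 detected by cytoblot immunostaining with HRP secondary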
[8] = biological target: NADPH oxidase 2 (Homo sapiens) (UniProt P04839); assay: compounds shifting NOX2 Amplex Red fluorescence – cell-based, HEK293-NOX2, PMA-stimulated, NOX inhibitor project, primary screen (AID 1159); details: 45 min, higher = more signal, called active from +8 up or from −8 down; further: test concentration not given here
Chain of NADPH oxidase 2 (Homo sapiens) (P04839 whole entry, looked up): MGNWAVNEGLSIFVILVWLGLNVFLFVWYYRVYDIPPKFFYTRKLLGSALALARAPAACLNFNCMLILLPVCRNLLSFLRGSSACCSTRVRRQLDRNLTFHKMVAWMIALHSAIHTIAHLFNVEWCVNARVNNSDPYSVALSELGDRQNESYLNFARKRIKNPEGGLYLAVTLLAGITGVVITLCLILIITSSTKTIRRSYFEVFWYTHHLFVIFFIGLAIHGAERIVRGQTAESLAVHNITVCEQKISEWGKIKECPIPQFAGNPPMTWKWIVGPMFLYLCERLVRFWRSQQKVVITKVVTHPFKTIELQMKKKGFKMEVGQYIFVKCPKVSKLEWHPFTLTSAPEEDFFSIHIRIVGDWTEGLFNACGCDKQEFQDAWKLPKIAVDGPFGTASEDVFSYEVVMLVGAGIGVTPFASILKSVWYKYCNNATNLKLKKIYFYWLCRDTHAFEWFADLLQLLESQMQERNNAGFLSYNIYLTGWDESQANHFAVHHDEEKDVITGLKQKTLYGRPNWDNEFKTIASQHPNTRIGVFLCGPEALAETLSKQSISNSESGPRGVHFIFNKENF

[9] = biological target: NADPH oxidase 4 (Homo sapiens) (UniProt Q9NPH5); assay: compounds shifting NOX4 Amplex Red fluorescence – cell-based, HEK293-NOX4, tetracycline-induced, NOX inhibitor project, primary screen (AID 1160); details: HEK293-NOX4, Amplex Red H2O2 fluorescence, 45 min; higher = more signal, called active from +8 up or from −8 down
Chain of NADPH oxidase 4 (Homo sapiens) (Q9NPH5 whole entry, looked up): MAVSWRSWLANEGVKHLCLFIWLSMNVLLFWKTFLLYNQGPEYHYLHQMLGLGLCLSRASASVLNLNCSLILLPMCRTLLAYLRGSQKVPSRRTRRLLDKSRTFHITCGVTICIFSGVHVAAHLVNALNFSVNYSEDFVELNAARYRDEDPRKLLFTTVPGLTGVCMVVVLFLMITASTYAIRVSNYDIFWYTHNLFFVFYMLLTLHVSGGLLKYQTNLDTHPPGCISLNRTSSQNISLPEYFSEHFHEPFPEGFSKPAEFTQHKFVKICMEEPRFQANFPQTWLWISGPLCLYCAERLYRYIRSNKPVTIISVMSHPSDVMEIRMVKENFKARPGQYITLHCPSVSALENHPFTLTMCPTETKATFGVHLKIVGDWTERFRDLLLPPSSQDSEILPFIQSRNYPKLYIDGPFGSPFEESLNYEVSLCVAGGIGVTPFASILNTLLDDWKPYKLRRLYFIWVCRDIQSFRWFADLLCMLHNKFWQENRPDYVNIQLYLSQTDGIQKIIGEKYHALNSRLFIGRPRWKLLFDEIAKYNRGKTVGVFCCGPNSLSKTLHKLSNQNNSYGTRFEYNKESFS

[10] = biological target: NADPH oxidase 5 (Homo sapiens) (UniProt Q96PH1); assay: compounds shifting NOX5 Amplex Red fluorescence – cell-based, HEK293-NOX5, NOX inhibitor project, primary screen (AID 1161); details: HEK293-NOX5, ionomycin, 45 min, higher = more signal
Chain of NADPH oxidase 5 (Homo sapiens) (Q96PH1 whole entry, looked up): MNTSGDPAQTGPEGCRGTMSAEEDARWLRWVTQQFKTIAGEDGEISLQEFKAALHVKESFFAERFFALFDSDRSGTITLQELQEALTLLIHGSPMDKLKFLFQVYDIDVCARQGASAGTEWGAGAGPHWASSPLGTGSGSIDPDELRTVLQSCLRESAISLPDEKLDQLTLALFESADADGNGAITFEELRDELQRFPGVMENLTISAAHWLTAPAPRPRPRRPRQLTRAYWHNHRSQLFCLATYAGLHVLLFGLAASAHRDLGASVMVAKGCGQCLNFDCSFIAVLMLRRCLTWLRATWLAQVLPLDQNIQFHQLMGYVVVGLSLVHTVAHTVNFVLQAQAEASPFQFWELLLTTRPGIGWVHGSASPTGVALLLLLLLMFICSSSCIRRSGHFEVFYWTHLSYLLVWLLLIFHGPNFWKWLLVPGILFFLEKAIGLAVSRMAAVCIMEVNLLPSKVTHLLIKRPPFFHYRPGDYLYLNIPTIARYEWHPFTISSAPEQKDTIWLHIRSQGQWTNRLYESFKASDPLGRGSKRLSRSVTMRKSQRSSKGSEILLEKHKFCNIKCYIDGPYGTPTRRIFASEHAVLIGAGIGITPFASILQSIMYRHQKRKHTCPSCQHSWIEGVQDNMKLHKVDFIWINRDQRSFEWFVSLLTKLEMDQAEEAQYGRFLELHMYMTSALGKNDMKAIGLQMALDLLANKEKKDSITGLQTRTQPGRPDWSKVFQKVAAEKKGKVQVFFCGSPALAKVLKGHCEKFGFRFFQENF

Row | Structure (SMILES) | z-score [1] | composite z-score [2] | z-score [3] | z-score [4] | z-score [5] | z-score [6] | z-score [7] | z-score [8] | z-score [9] | z-score [10]
1 | CC(C)(C)OC(=O)CC[C@]1(C(=O)O)COC(c2ccc(OCCCO)cc2)=N1 | -0.283 (inactive) | 0.126 | 2.54 (inactive) | -0.0827 (inactive) | 0.091 (inactive) | 0.0515 (inactive) | -0.426 | 0.0212 (inactive) | 0.624 (inactive) | 0.487
2 | CC(=O)NCCCC[C@@H]1NC(=O)[C@@H]2C[C@H](C(=O)NCCCC[N+](C)(C)C)[C@H](c3cccc(OCCO)c3)N2C1=O | -0.832 (inactive) | 0.206 | 1.63 (inactive) | 0.372 (inactive) | -0.122 (inactive) | 0.154 (inactive) | -0.246 | 0.151 (inactive) | -0.0151 (inactive) | 1.29
3 | CCOC(=O)C1=CC[C@@H](c2cccc(Br)c2)N(S(=O)(=O)c2ccc(C)cc2)[C@H]1c1ccc([N+](=O)[O-])cc1 | -1.22 (inactive) | 0.0509 | 1.27 (inactive) | 1.55 (inactive) | -0.0988 (inactive) | 1.29 (inactive) | -0.68 | 1.24 (inactive) | 0.77 (inactive) | 0.165
4 | COCC1=C([C@H](O)CCc2ccccc2)[C@H](CO)[C@@H]2C(=O)N(C)C(=O)[C@@H]2C1 | 1.87 (inactive) | -0.0691 | 9.45 (active) | 1.29 (inactive) | -0.64 (inactive) | 0.254 (inactive) | 0.155 | -0.58 (inactive) | 0.371 (inactive) | 0.4
5 | COc1ccc([Si](C)(C)[C@@H]2[C@@H](CC(=O)N(CCO)Cc3ccccc3)O[C@]3(C(=O)N(C)c4c(Br)cc(C)cc43)[C@H]2C)cc1 | -1.98 (inactive) | -0.103 | 26.6 (active) | 14.2 (active) | 0.233 (inactive) | 2.09 (inactive) | 0.336 | -1.91 (inactive) | -0.00605 (inactive) | -1.28
6 | COC(=O)c1ccc(OC)c(/C=C\CC(CCc2ccccc2)OC(=O)c2ccncc2)c1 (stereo not given) | -0.295 (inactive) | -0.251 | 17.9 (active) | 3.19 (inactive) | 0.533 (inactive) | 0.672 (inactive) | -0.224 | -0.392 (inactive) | 0.67 (inactive) | -0.11
7 | COc1ccc([Si](C)(C)[C@@H]2[C@@H](CCO)O[C@]3(C(=O)N(Cc4ccccc4)c4ccc(N5CCCCC5=O)cc43)[C@H]2C)cc1 | 2.13 (inactive) | 0.0984 | 3.59 (inactive) | 1.19 (inactive) | -0.121 (inactive) | 0.231 (inactive) | 0.863 | -0.421 (inactive) | -0.278 (inactive) | 1.37
8 | CC(=O)NCCCC[C@@H]1NC(=O)[C@H]2C[C@@H](C(=O)NCCCCCN)[C@@H](c3cccc(OCCO)c3)N2C1=O | 2.39 (inactive) | 0.262 | 1.15 (inactive) | -1.08 (inactive) | 1.9 (inactive) | -1.98 (inactive) | 1.36 | 0.0821 (inactive) | 0.793 (inactive) | 0.875
9 | COC(=O)[C@]1(Cc2ccccc2CN=[N+]=[N-])N=C(c2ccc(OCCCO)cc2)O[C@@H]1c1ccccc1CN=[N+]=[N-] | 1.23 (inactive) | 0.0962 | 30.8 (active) | 24.1 (active) | 1.88 (inactive) | 5.85 (inactive) | 0.196 | -2.35 (inactive) | -0.0356 (inactive) | -1.79
10 | O=C1O[C@H](c2ccccc2)[C@H](c2ccccc2)N2[C@H]1[C@@H](C(=O)N1CCN(c3ncccn3)CC1)[C@]1(C(=O)Nc3ccc(C#CCCO)cc31)[C@H]2c1ccc(OCCO)cc1 | -0.0115 (inactive) | 0.473 | 4.32 (inactive) | 1.18 (inactive) | 0.588 (inactive) | 0.585 (inactive) | 0.034 | 1.11 (inactive) | 0.57 (inactive) | 0.951
11 | O=[N+]([O-])c1ccc(C[n+]2ccc(-c3ccc(CO)cc3)cc2)o1 | -1.32 (inactive) | -0.0764 | 1.34 (inactive) | 0.199 (inactive) | 0.495 (inactive) | -0.139 (inactive) | -0.103 | 0.0654 (inactive) | -0.765 (inactive) | -3.73
12 | CCCCCCC#C[Si](O[C@H](c1ccccc1)c1cn(Cc2cccc(Cl)c2)nn1)(C(C)C)C(C)C | 1.9 (inactive) | -0.142 | 0.876 (inactive) | 0.886 (inactive) | 0.0206 (inactive) | 0.162 (inactive) | 0.635 | -0.706 (inactive) | -0.705 (inactive) | -0.576
